Test [1] has as its target Gonadotropin-releasing hormone receptor (Homo sapiens) (UniProt P30968). The test can be described thus: Human gonadotropin-releasing hormone receptor (GnRHR) small molecule agonists, calcium flux assay in GnRHR-HEK293 cells (AID 1920063). Note: nearly all actives have a fitted effect of over 35% in size. A digest of the protocol: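 HEK293 cells stably expressing human GnRHR were plated 18 h at 37 °C, loaded with calcium dye 1 h at 37 °C, then given compound in agonist mode; fluorescence (Ex/Em 480/540) read kinetically for 3 min at 1 s intervals.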
A general note: A change in cytosolic calcium serves as a functional read-out for many receptors and channels.

Test [2] has as its target KiSS-1 receptor (Homo sapiens) (UniProt Q969F8). The test can be described thus: Human kisspeptin (KISS1R) small molecule agonists, calcium flux assay in KISS1R-HEK293 cells (AID 1920064; active = well fitted activation curve with a large enough effect in the repeat runs). A digest of the protocol: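 HEK293 cells stably expressing human KISS1R were plated 18 h at 37 °C, loaded with calcium dye for 1 h at 37 °C, then given compound by pin tool. Fluorescence (Ex/Em 480/540) was read kinetically for 3 min.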

The nature of test [3]: G protein-coupled receptor (GPCR) small molecule agonists, calcium flux assay: HEK293 wild type cell line counter screen (AID 1920065). A digest of the protocol: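 Cells were plated and cultured 18 h at 37 C/5% CO2, then loaded with calcium dye for 1 h at 37 C. Compounds in DMSO were pin-transferred in agonist mode, and fluorescence (Ex/Em 480/540) was read kinetically for 3 min at 1 s intervals.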

The nature of test [4]: p53 small molecule agonists, cell-based qHTS assay with human liver microsomes (AID 1963577). A digest of the protocol: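 p53RE-bla cells, 4,000/well, compound added after 5 h, with human liver microsomes 0.5 mg/mL and NADPH 0.5 mg/mL final; 16 h at 37 C, then LiveBLAzer 2 h RT, fluorescence.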
Test [5] in a line: p53 small molecule agonists, cell-based qHTS assay with rat liver microsomes (AID 1963578). A digest of the protocol: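 p53RE-bla cells, 4,000/well, pre-incubated 5 h, then given compounds plus rat liver microsomes (0.5 mg/mL final) and NADPH (0.5 mg/mL final). Incubation 16 h at 37 C; beta-lactamase reporter read by LiveBLAzer fluorescence after 2 h at room temperature.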
Test [6] in a line: p53 small molecule agonists, cell-based qHTS assay with human liver microsomes: qHTS cell viability counter screen (AID 1963579). Note: nearly all actives have a fitted effect of over 45% in size. Note: potency is the fitted concentration of half-maximal effect. A digest of the protocol:
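p53RE-bla cells, 4,000/well, dosed 5 hours after plating, with human liver microsomes (0.5 mg/mL final) plus NADPH (0.5 mg/mL final), 16 hours at 37 C. Viability read as CellTiter-Glo luminescence after 30 min at room temperature.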

Test [7] is described as follows: p53 small molecule agonists, cell-based qHTS assay: qHTS cell viability counter screen (AID 1963581). Note: nearly all actives have a fitted effect of over 45% in size. A digest of the protocol:
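p53RE-bla HCT-116 cells were exposed to compounds for 16 h at 37 C; after the beta-lactamase FRET read in the same wells, CellTiter-Glo was added and luminescence (intracellular ATP) read after 30 min at room temperature.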

A short description of test [8]: p53 small molecule agonists, cell-based qHTS assay (AID 1963582; active = well fitted activation curve with a large enough effect in the signal ratio in the repeat runs, not every such curve was filed as active; the % refers to the signal ratio). A digest of the protocol: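 p53RE-bla beta-lactamase reporter cells rested 5 h at 37 C/5% CO2, then received compounds in DMSO by pin transfer and were incubated 16 h at 37 C. LiveBLAzer B/G FRET substrate was loaded for 2 h at room temperature before fluorescence reading.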
Test [9] has as its target 5-hydroxytryptamine receptor 2A (Homo sapiens) (UniProt P28223). The test can be described thus: 5-hydroxytryptamine receptor 2A (HTR2A) small molecule agonists, cell-based qHTS assay (AID 1963587). Note: nearly all actives have a fitted effect of over 30% in size. Note: potency is the fitted concentration of half-maximal effect. A digest of the protocol: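 CHO cells stably expressing human HTR2A, plated 18 h, loaded with calcium dye 1 h at 37 C. Agonist mode: compounds added and intracellular calcium fluorescence recorded kinetically for 2 min at 1 sec intervals.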

For test [10], the target named is Muscarinic acetylcholine receptor M1 (Homo sapiens) (UniProt P11229). The test can be described thus: Cholinergic receptor muscarinic 1 (CHRM1) small molecule antagonists, cell-based qHTS assay (AID 1963588). Note: nearly all actives have a fitted effect of over 40% in size. The gist of the method: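 CHRM1-CHO calcium-flux assay, antagonist mode. Cells were seeded 18 h, dye-loaded 1 h at 37 C and given compound for 5 min at RT, then acetylcholine was added at 50nM. FDSS fluorescence was read 3 min; 15 concentrations, three runs.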
For orientation: Quantitative high-throughput screening tests each substance at several concentrations.

Test [11] concerns the target D(2) dopamine receptor (Homo sapiens) (UniProt P14416). The test can be described thus: Dopamine D2 receptor (DRD2) small molecule agonists, cell-based qHTS assay (AID 1963594). Note: nearly all actives have a fitted effect of over 35% in size. The gist of the method:
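HEK293 cells stably expressing human DRD2, pre-treated with PDE inhibitor Ro20-1724 (0.1 mM final) and compound 10 min at room temperature, then stimulated with NKH477 (200nM […]) for 30 min. cAMP read by HTRF (665/620 nm).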

In test [12] the target is 5-hydroxytryptamine receptor 2A (Homo sapiens) (UniProt P28223). Briefly: 5-hydroxytryptamine receptor 2A (HTR2A) small molecule antagonists, cell-based qHTS assay (AID 1963586). Note: nearly all actives have a fitted effect of over 45% in size. Note: potency is the fitted concentration of half-maximal effect. The gist of the method: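 Antagonist-mode intracellular calcium assay: DOI (4 nM) added after 5 min compound pre-incubation at room temperature to dye-loaded HTR2A-CHO cells. Fluorescence followed for 3 min, sampled every second.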

In test [13] the target is Muscarinic acetylcholine receptor M1 (Homo sapiens) (UniProt P11229). Briefly: Cholinergic receptor muscarinic 1 (CHRM1) small molecule agonists, cell-based qHTS assay (AID 1963589). Note: nearly all actives have a fitted effect of over 35% in size. The gist of the method: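 CHO cells stably expressing human CHRM1, seeded 18 h at 37 C/5% CO2, dye-loaded 1 h at 37 C, then given compound in agonist mode; intracellular calcium fluorescence read kinetically at 1 s intervals. Fifteen concentrations, three independent runs.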

Test [14] can be described thus: cAMP Responsive Elements (CRE) small molecule agonists, cell-based qHTS assay (AID 1963590). The gist of the method: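 CRE-bla HEK 293T cells in DMEM with 10% dialyzed FBS, NEAA, pyruvate and 25 mM HEPES were plated 18 h at 37 C/5% CO2, then exposed to compounds in DMSO for 3 h before LiveBLAzer B/G FRET substrate addition.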
Test [15] has as its target Beta-2 adrenergic receptor (Homo sapiens) (UniProt P07550). The test can be described thus: Adrenergic beta2 receptor (ADRB2) small molecule antagonists, cell-based qHTS assay (AID 1963592). Note: series mostly up to about 92 µM; nearly all actives have a fitted effect of over 50% in size. A digest of the protocol: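 Cells (CHO, stable ADRB2 overexpression) incubated 18-20hr at 37C; compounds added from DMSO; agonist mix (1nM isoproterenol, 100uM IBMX, 25uM Ro-20-1724) added; 0.5hr RT; d2-cAMP and anti-cAMP-cryptate added; 1hr RT; 665/615 nm read.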

For test [16], the target named is D(2) dopamine receptor (Homo sapiens) (UniProt P14416). The test can be described thus: Dopamine D2 receptor (DRD2) small molecule antagonists, cell-based qHTS assay (AID 1963595; active = well fitted inhibition curve with a large enough effect in the signal ratio in the repeat runs, with a control signal flat; the % refers to the signal ratio). The gist of the method:
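HTRF cAMP read-out at 665 and 620 nm emission (340 nm excitation). Antagonist mode: compounds were tested against 12 nM quinpirole in DRD2-HEK293 cells, with 200 nM NKH477 raising cAMP and 0.1 mM Ro20-1724 blocking its breakdown.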

Test [17] can be described thus: p53 small molecule agonists, cell-based qHTS assay with rat liver microsomes: qHTS cell viability counter screen (AID 1963580). Note: nearly all actives have a fitted effect of over 45% in size. The gist of the method:
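Viability is assessed in parallel with the p53 reporter read: HCT-116 p53RE-bla cells receive compounds plus rat microsomes and NADPH (0.5 mg/mL final apiece), incubate 16 h at 37 C, and then CellTiter-Glo luminescence is recorded.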

A short description of test [18]: cAMP Responsive Elements (CRE) small molecule antagonists, cell-based qHTS assay (AID 1963591; active = well fitted inhibition curve with a large enough effect in the signal ratio in the repeat runs, not every such curve was filed as active; the % refers to the signal ratio). A digest of the protocol:
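CRE-bla HEK293T cells were plated 18 h at 37 °C/5% CO2, pinned with compound in DMSO, then stimulated with NKH477 at 0.25 uM final for 3 h. LiveBLAzer B/G FRET substrate was added and plates incubated 2 h at room temperature.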

In test [19] the target is Beta-2 adrenergic receptor (Homo sapiens) (UniProt P07550). The test can be described thus: Adrenergic beta2 receptor (ADRB2) small molecule agonists, cell-based qHTS assay (AID 1963593).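 Note: CHO cells stably overexpressing human ADRB2.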 A digest of the protocol: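 CHO cells stably over-expressing ADRB2 were plated overnight at 37C, then dosed with compounds plus a stimulation mix containing 100uM IBMX and 25uM Ro-20-1724 for 0.5hr at room temperature. cAMP was measured by HTRF competition, 1hr.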

Unmarked numbers belong to inactive results. Results filed as inconclusive are left out. Activity calls are given as the source filed them. Unless noted, calls come from the whole dose curve.

Sequence of D(2) dopamine receptor (Homo sapiens) (P14416 whole entry, looked up): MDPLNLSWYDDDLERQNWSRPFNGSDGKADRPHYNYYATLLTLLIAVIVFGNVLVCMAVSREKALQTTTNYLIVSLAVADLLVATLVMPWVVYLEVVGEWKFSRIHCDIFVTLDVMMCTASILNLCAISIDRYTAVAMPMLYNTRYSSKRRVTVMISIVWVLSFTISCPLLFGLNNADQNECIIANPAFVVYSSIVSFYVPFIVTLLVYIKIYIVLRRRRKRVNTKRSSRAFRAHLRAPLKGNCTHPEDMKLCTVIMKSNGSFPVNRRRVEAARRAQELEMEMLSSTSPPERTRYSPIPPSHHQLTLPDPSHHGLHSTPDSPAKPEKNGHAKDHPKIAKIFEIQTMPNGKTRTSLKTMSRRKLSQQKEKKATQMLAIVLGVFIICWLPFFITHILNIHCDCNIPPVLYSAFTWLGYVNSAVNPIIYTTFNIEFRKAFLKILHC
Sequence of 5-hydroxytryptamine receptor 2A (Homo sapiens) (P28223 whole entry, looked up): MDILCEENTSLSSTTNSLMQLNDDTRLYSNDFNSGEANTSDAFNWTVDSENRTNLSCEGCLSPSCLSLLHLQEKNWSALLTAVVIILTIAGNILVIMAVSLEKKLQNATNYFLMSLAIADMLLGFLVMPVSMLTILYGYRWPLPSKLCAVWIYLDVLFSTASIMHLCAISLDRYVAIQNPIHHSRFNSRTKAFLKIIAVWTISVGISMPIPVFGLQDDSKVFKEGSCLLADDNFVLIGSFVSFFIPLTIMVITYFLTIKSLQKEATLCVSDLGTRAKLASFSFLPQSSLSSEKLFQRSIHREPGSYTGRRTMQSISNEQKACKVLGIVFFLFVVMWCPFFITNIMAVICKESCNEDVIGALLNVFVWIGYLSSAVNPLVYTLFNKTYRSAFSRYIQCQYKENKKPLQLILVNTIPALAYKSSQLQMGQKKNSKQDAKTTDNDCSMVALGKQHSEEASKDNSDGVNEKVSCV
Sequence of Muscarinic acetylcholine receptor M1 (Homo sapiens) (P11229 whole entry, looked up): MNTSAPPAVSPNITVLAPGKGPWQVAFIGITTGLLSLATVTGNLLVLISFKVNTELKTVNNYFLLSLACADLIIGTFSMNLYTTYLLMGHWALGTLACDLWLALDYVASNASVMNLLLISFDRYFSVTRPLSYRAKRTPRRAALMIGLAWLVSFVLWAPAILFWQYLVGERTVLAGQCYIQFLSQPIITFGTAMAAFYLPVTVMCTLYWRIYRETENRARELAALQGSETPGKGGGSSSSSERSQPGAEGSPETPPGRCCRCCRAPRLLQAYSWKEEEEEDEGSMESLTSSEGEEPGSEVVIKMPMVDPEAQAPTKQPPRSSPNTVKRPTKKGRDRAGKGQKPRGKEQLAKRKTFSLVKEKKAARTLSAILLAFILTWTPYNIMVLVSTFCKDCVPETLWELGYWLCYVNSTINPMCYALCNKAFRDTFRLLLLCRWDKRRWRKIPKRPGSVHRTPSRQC
Sequence of Gonadotropin-releasing hormone receptor (Homo sapiens) (P30968 whole entry, looked up): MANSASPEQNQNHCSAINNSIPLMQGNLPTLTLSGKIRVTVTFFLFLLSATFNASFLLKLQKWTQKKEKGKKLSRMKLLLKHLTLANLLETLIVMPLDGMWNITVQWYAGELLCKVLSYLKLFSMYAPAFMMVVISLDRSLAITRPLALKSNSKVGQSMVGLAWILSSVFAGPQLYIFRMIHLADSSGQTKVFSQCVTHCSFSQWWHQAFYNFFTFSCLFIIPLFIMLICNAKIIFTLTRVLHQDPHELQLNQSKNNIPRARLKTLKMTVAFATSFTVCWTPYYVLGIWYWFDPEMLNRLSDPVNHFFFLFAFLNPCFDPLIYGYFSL
Sequence of Beta-2 adrenergic receptor (Homo sapiens) (P07550 whole entry, looked up): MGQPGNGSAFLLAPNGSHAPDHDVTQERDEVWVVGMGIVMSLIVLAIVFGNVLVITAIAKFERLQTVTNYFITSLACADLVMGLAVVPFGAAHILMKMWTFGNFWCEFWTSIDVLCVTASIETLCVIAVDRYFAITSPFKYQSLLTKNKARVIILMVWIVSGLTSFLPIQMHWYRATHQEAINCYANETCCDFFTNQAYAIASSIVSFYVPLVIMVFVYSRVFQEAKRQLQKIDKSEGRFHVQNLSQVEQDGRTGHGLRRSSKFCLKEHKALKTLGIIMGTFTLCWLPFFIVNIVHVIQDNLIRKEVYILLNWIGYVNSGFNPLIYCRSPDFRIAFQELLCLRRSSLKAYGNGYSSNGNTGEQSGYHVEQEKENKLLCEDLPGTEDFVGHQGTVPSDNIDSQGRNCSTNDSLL
Sequence of KiSS-1 receptor (Homo sapiens) (Q969F8 whole entry, looked up): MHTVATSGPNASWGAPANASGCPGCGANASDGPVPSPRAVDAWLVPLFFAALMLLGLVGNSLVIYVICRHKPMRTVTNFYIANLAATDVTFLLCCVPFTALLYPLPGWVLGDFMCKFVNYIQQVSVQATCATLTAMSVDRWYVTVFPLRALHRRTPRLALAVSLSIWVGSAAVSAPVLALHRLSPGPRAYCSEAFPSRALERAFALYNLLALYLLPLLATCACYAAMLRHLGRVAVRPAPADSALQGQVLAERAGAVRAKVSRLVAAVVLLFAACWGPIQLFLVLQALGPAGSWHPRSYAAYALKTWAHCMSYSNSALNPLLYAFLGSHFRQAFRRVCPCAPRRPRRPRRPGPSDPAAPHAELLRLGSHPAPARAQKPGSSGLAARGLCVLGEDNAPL

As to `CC(O)(c1ccc(Cl)cc1)c1ccc(Cl)cc1`, the Potency entry in test [1], in test [2], in test [3], in test [4], in test [5] and in [7] was “inactive” throughout. In addition, the Potency entry in [8], in test [10] and in test [11] was “inactive” in each case. Also, the Potency in [6] is 45.8 µM (active); in test [9], 49 µM (active).

`CC(CO)(CO)CO`: the Potency entry in test [1], in [2], in test [3], in test [4], in [5] and in [6] was “inactive” throughout. In addition, the Potency entry in test [7], in [12], in test [9], in test [10], in [13] and in [14] was “inactive” throughout. Besides, the Potency entry in [15], in [11] and in test [16] was “inactive” throughout.

For the molecule `CCCN(C1CCN(C(=O)C2CCNCC2)CC1)[C@@H]1CCc2ccc(OC)cc2C1`, the Potency result in test [1], in [2], in test [3], in test [4], in [6] and in [17] was “inactive” in each case. Moreover, the Potency result in [7], in [8], in [10], in test [13], in test [15] and in [11] was “inactive” in each case. Besides, the Potency result in [16] is “inactive”. The figures for the Potency in test [12] and in test [9] were 37.5 µM (active) and 17.4 µM (active), respectively.

Turning to `c1ccc2sc(SN(C3CCCCC3)C3CCCCC3)nc2c1`, the Potency result in [1], in test [2], in test [3], in test [6], in test [17] and in test [7] was “inactive” in each case. Also, the Potency entry in [12], in [9], in test [10], in test [13], in [18] and in [15] was “inactive” in each case. The Potency result in test [19], in [11] and in test [16] was “inactive” each time.

Consider `CCCCOc1ccc(N)cc1`, for which the Potency entry in test [1], in [2], in [3], in [5], in [6] and in test [17] was “inactive” in each case. Further, the Potency entry in test [7], in test [8], in test [12], in test [9], in test [10] and in test [13] was “inactive” each time. Besides, the Potency result in test [14], in test [18], in [15], in test [19] and in test [11] was “inactive” throughout.

Take `O=C(O)c1ccccc1-c1ccc(C(F)(F)F)cc1`: the Potency entry in [1], in [2], in test [3], in test [17], in test [7] and in [12] was “inactive” each time. Moreover, the Potency entry in [9], in test [10], in test [13], in [14], in test [18] and in [19] was “inactive” in each case. For the same molecule, the Potency result in test [16] was “inactive”.

Turning to `Oc1ccccc1-c1nnco1`, the Potency result in test [1], in test [2], in test [3], in [5], in test [6] and in [17] was “inactive” in each case. Also, the Potency entry in test [7], in test [8], in [12], in test [9], in test [10] and in test [13] was “inactive” in each case. In addition, the Potency result in test [14], in [18], in [15], in [11] and in test [16] was “inactive” each time.

As to `Nc1ccc([N+](=O)[O-])cc1O`, the Potency entry in test [1], in [2], in [3], in test [4], in test [6] and in test [8] was “inactive” throughout. In addition, the Potency result in [12], in test [9], in test [10], in [13], in [14] and in [18] was “inactive” throughout.

Values taken from PubChem BioAssay (Tox21).
